Experimental data taken from ChEMBL document CHEMBL3433997, “St. Jude Leishmania screening dataset” (2016).

How the values were obtained:
Type in all cases: functional
[1] = target: Solute carrier family 2, facilitated glucose transporter member 1 (Homo sapiens) (UniProt P11166); assay: ST_JUDE_LEISH: Cytotoxicity at 2uM final concentration against transgenic Leishmania Mexicana promastigotes LmGLUT1 that are glucose transport deficient and complemented with the human glucose transporter GLUT1. Activity is measured by DNA content using SYBR green in vitro
[2] = target: Hexose transporter 1 (Plasmodium falciparum) (UniProt O97467); assay: ST_JUDE_LEISH: Cytotoxicity at 2uM final concentration against transgenic Leishmania Mexicana promastigotes LmPfHT that are glucose transport deficient and complemented with the Plasmodium falciparum hexose transporter. Activity is measured by DNA content using SYBR green in vitro
[3] = target: Glucose transporter (Leishmania mexicana) (UniProt O61059); assay: ST_JUDE_LEISH: Cytotoxicity at 2uM final concentration against transgenic Leishmania Mexicana promastigotes LmGT2 that are glucose transport deficient and complemented with the L. Mexicana glucose transporter 2. Activity is measured by DNA content using SYBR green in vitro

Sequence of Solute carrier family 2, facilitated glucose transporter member 1 (Homo sapiens) (P11166 whole entry): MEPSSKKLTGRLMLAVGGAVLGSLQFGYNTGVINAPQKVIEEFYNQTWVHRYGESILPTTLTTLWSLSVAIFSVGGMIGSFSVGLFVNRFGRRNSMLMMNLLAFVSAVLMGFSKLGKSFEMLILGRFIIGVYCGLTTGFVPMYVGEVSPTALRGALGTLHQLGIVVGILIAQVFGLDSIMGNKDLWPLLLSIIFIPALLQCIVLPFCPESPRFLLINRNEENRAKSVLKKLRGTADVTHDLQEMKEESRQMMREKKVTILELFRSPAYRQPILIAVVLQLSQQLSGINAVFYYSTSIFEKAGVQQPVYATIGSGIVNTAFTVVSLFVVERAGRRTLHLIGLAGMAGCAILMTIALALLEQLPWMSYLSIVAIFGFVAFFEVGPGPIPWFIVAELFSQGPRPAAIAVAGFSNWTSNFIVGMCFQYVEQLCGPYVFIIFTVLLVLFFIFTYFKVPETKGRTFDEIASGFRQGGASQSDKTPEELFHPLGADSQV

Compound | inhibition [1] [%] | inhibition [2] [%] | inhibition [3] [%]
O=C1Nc2cccc3c2C1(CCCN1CCC(c2c[nH]c4cc(C(F)(F)F)ccc24)CC1)CCC3 (stereo not drawn) | -0.49 | -2.03 | -0.71
O=C(NCc1ccc(Cl)c(Cl)c1)c1ccc(-c2nc3cc(F)c(F)cc3[nH]2)cc1 | 0.21 | 0.14 | -0.73
N#Cc1cnc2cc(-c3cnc(CNCCN4CCOCC4)s3)ccc2c1Nc1ccc(Oc2ccccc2)cc1 | 1.96 | 3.38 | 1.64
CC[C@H]1CN2CCc3cc(OC)c(OC)cc3[C@@H]2C[C@@H]1CC1=NCCc2c1[nH]c1ccc(OCc3ccccc3)cc21 | 0.63 | 0.59 | 2.89
Cc1cc(NCCC(=O)NCCOc2ccccc2)nc(NCCc2ccc(F)cc2)n1 | 2.06 | 0.98 | -2.75
O=C(Nc1nc2cc(S(=O)(=O)NCCCN3CCOCC3)ccc2n1CCCn1ccnc1)c1ccc(Cl)cc1 | 5.51 | 5.43 | 4.2
O=C(c1cc(C(=O)Nc2ccc(F)cc2)c(=O)n(-c2ccc(F)cc2)c1)c1cc(Cl)ccc1O | 0.23 | 2.19 | 0.22
O=C(Nc1ccsc1)Nc1cccc(-c2cccc(-c3nc4ccccc4[nH]3)c2)c1 | 9.79 | 10.8 | 4.27
O=C(NCCN1CCCCC1)N1CCCN(c2ncnc3cc(-c4ccccc4)sc23)CC1 | 2.21 | 1.64 | 2.05
Cc1cc(N2CCN(C3CCCCC3)CC2)nc2cccc(O)c12 | -1.8 | -0.66 | 0.33
Nc1ncc(-c2cn[nH]c2)cc1-c1nc2ccc(F)cc2[nH]1 | 2.58 | 3.29 | 1.99
COc1cccc2cc(C(=O)N[C@@H](CC(C)C)C(=O)N[C@H](/C=N/N3C(=O)CN(Cc4ccccc4)C3=O)CCc3ccccc3)oc12 | 7.07 | 8.34 | 6.11
Cc1cc(CNCC2CCC(CNCCCc3ccccc3)CC2)ccc1O (stereo not drawn) | 9.97 | 8.79 | 7.65
Cc1cc(C2NC(=O)c3ccccc3N2)c(C)n1-c1ccc2c(c1)OCO2 (stereo not drawn) | 4.98 | 3.59 | 4.51
CC(=O)Oc1c(C2CCN(CCCCNC(=O)c3ccc(NC(=O)c4ccc(Cl)cc4)cc3)CC2)ccc2ccccc12 | 3.43 | 3.63 | 4.42
CCCCOc1ccc(C(O)C(CN2CCCCC2)c2ccccc2)cc1 (stereo not drawn) | 1.61 | 1.36 | 0.33
c1ccc2[nH]c(-c3ccc(-c4ccc(CN5CCN(c6ccncc6)CC5)cc4)cc3)nc2c1 | 21.3 | 15.4 | 6.31
COC(=O)C(NC(=O)c1ccc(-c2ccc(-c3nc4ccccc4[nH]3)s2)cc1)c1ccc(O)cc1 (stereo not drawn) | 3.31 | 2.37 | 3.11
COc1ccc2c(=O)ccn(CCN3CCC(NCc4ccc5c(n4)NC(=O)CS5)CC3)c2c1 | 3.6 | 2.3 | 3.24
Cc1ccc(CN2CCN(c3cc4c(cc3Cl)CCN4C(=O)Cc3ccc(NC(=O)c4ccc(C(F)(F)F)cc4)cc3)CC2)cc1 | 6.58 | 5.46 | 1.59
CCc1ccc(-n2cc(C(=O)c3cc(Br)ccc3O)cc(C#N)c2=O)cc1 | 3.35 | 3.08 | 2.28
CCCCCCN1CCC(NCc2ccc(CN(C)C)cc2)CC1 | 0.45 | 2.27 | -7.52
Cc1cc(C(=O)Nc2ccc3c(c2)CCN3C2CCN(Cc3ccc4nsnc4c3)C2)no1 (stereo not drawn) | 3.24 | 2.32 | 5.35
CCC[C@@H]([C@@H](CC(C)C)C(=O)N[C@@H](CCCNc1nccc(C(F)(F)F)n1)C(=O)Nc1nccs1)N(O)C=O | 3.82 | 4.8 | 3.22
CN(c1ccc(NC(=O)c2cccc(F)c2)cc1)C1CCCN(Cc2cccc(O)c2)C1 (stereo not drawn) | -0.85 | -2.67 | -0.73
COc1ccc2nc(-c3ccccc3)cc(NCCN(C)C)c2c1 | 8.41 | 9.21 | 4.86

Compound | inhibition [1] [%] | inhibition [2] [%] | inhibition [3] [%]
COc1cccc2c(NN=Cc3cccc(F)c3)ccnc12 | 3.44 | 2.06 | 1.75
c1ccc2c(CNc3ccnc(NCc4cccc5ccccc45)n3)cccc2c1 | 9.83 | 5.69 | 7
CC(=O)Nc1cccc(Nc2c3ccccc3nc3ccccc23)c1 | 1.69 | 3.82 | 0.54
O=C(Nc1ccc(N2CCCN(Cc3cccc(F)c3)CC2)cc1)c1ccc(F)cc1 | 4.73 | 5.55 | 5.51
COc1ccc(NC(=O)Nc2cccc(-c3ccc(-c4nc5cccc(C)c5[nH]4)s3)c2)cc1 | 6.52 | 5.29 | 3.22
CN1CCCN(c2ccnc3cc4c(cc23)N(C(=O)c2ccc(Cl)c(Cl)c2)CC4)CC1 | 0.8 | 1.89 | 1.54
OC(c1ccccc1)C1CN(Cc2ccccc2)CCC1(O)c1ccccc1 (stereo not drawn) | 8.06 | 7.93 | 7
N#Cc1ccc(-c2ccc(C(=O)NCC3CCN(CCN4CCC(c5ccc6c(c5OCC(N)=O)CCCC6)CC4)CC3)cc2)cc1 | -0.38 | -0.09 | 2.54
O=S(=O)(Nc1cccc(CCN2CCCCC2CCN2CCCC2)c1)c1ccc(-c2ccccc2)cc1 (stereo not drawn) | 2.86 | -0.3 | -2.73
O=C(c1cc2cccc([N+](=O)[O-])c2[nH]1)N1CCC(CCN2CCC(c3c[nH]c4ccccc34)CC2)CC1 | 1.52 | 12.8 | 2.6
CCC/C=C/c1c(CNCCCNc2cc(=O)c3ccccc3[nH]2)sc(CC)c1Br | 0.5 | 1.29 | 0.32
CC(=O)c1cccc2c(NC(=O)Nc3ccc4nccc(N5CCN(C)CC5)c4c3)cccc12 | 7.67 | 6.04 | 7.35
Cc1cc(N2CCOCC2)nc2ccc(NC(=O)c3cccc([N+](=O)[O-])c3)cc12 | 5.27 | 4.5 | 3.77
CCN1CCCC(CNC(=O)/C(=C/C=C/c2cc3cc(Cl)c(Cl)cc3[nH]2)OC)C1 (stereo not drawn) | -0.41 | 1.17 | 1.2
CN(C)CC(=O)Nc1cccc(Nc2nccc(NCC(O)c3ccccc3)n2)c1 (stereo not drawn) | 1.36 | 0.33 | -0.94
COc1ccccc1C1CCN(C2CCC(NC(=O)/C=C/c3ccc(C(F)(F)F)cc3F)CC2)CC1 (stereo not drawn) | 0.47 | 1.54 | -0.44
CN(C)CCCc1cc2c(cc1Cl)CCN2C(=O)Nc1ccc(-c2ccncc2)c2ccccc12 | -2.58 | -1.62 | -3.5
COc1ccc(NC(C)C(=O)Nc2ccc(Br)cc2)cc1S(=O)(=O)N1CCCCC1 (stereo not drawn) | -1 | 1.34 | 1.93
Cn1nc(-c2ccc(Cl)cc2)c2cc(C(=O)NCCN3CCOCC3)sc21 | -0.16 | 1.5 | -0.52
O=C(Nc1ccccc1)Nc1ccc(-n2ccc(C(F)(F)F)n2)cc1 | 2.55 | 2.63 | -0.06
Cc1cccc2nc(-c3cccc(-c4ccc(CNCc5ccccc5)cc4)c3)[nH]c12 | 5.37 | 3.63 | 1.78
Cc1cc(C(=O)Nc2ccc3c(c2)CCN3C2CCN(Cc3cc(F)cc(F)c3F)C2)no1 (stereo not drawn) | -0.31 | 1.36 | 5.53
CO/N=C(\C)c1ccc2c(c1)CCN(CCC1CCC(NC(=O)c3cccc(-c4noc(C)n4)c3)CC1)CC2 (stereo not drawn) | 3.41 | -1.53 | 0.75
CCc1cc(NCc2ccncc2)nc(Nc2ccc(F)cc2)n1 | 14.4 | 6.44 | 4.12
Fc1ccc(Nc2ccnc3cc(-c4cccc(CN5CCCCC5)c4)ccc23)c(Cl)c1 | 4.23 | 3.95 | 3.3
